Bioassay records: PubChem, National Center for Advancing Translational Sciences (NCATS)
PINK1 expr mod: changes PINK1 expression | 410,000 compounds, 0.2% hits | Potency, µM (top dose mostly 76.6 µM), for the others: top-dose activation (PINK1 increase), hits mostly activators | AID 624263 | PINK1 immunofluorescence, high-content cytometry, 24 h; active means well fitted activation curve with a large enough effect; inconclusive means small, poorly fitted or top-dose-only effect; cell line not stated here; further: potency means the concentration at half of the fitted maximal effect; % of control where 0% means no effect; nearly all actives have a fitted effect of over 65% in size
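Stable cell line treated 24 h with compounds at 5 concentrations (CCCP controls), then fixed and immunostained for PINK1 plus nuclear and cell stains; PINK1 immunofluorescence quantified by laser-scanning microplate cytometry.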
Epigenetic reg: derepresses silenced GFP reporter in murine cells | murine LDR cells, GFP reporter derepression, 30 h | Potency, µM (series often up to 53.9 µM), inactives show at the top dose GFP activation, hits mostly activators | 280,000 compounds, 0.2% hits | AID 1865; active means well fitted activation curve with a large enough effect; inconclusive means small, poorly fitted or top-dose-only effect; further: potency means the concentration at half of the fitted maximal effect; % of control where 0% means no effect; nearly all actives have a fitted effect of over 60% in size
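Readout is the number of GFP-expressing murine LDR cells, counted by cytometry following washing. Cells were treated with compound for 30 h at 37 C; the stably integrated CMV-GFP locus is normally silent.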
Menin-MLL TR inh: displaces Texas Red mutant MLL peptide from human menin; O00255; Menin + Texas Red MLL mutant peptide, fluorescence polarization; Potency, µM (titrated, usually from 61.6 µM), for inactives: at the top dose FP activity change, negative = inhibition, hits mostly inhibitors; 270,000 compounds, 0.23% hits; AID 1768; active means well fitted inhibition curve with a large enough effect in the polarisation, with a control signal flat, not every such curve was filed as active; inconclusive means small, poorly fitted or top-dose-only effect, or effect the other way, or a change in a side signal; inactive means no such curve, though single readings can be large or run the other way; the % refers to the polarisation; further: potency means the concentration at half of the fitted maximal effect; % of control where 0% means no effect
MLL CXXC-DNA inh: inhibitors of human MLL CXXC domain-DNA interaction. MLL-CXXC / FITC-HOXA9 DNA fluorescence polarization. 290,000 compounds, 0.037% hits. Potency, µM (titrated, usually from 115 µM), for inactives: at the top dose activity change, negative = inhibition, hits mostly inhibitors; active means well fitted inhibition curve with a large enough effect in the polarisation, with a control signal flat, not every such curve was filed as active; inconclusive means small, poorly fitted or top-dose-only effect, or effect the other way, or a change in a side signal; inactive means no such curve, though single readings can be large or run the other way; the % refers to the polarisation; further: potency means the concentration at half of the fitted maximal effect
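Steps: dispense CXXC domain solution (7 uM) → pin compounds or unlabeled HOX-A9 DNA control → 5 min ambient → add FLSN-HOX-A9 solution (50 nM) → spin → 30 min ambient → fluorescence polarization. Tris pH 7.5/NaCl/DTT/BSA buffer.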
Menin-MLL FL inh: displaces fluorescein MLL peptide from human menin. Fluorescence polarization, fluorescein-MLL peptide displacement from menin. FP activity change, % at 61.4 µM. 290,000 tested, under 10 active; active means well fitted curve in the direction sought with a large enough effect in the polarisation, not every such curve was filed as active; inconclusive means small, poorly fitted or top-dose-only effect, or effect the other way, or a change in a side signal; inactive means no such curve, though single readings can be large or run the other way; the % refers to the polarisation; further: % of control where 0% means no effect
ClpP mod: qHTS Assay for Activators of ClpP | ATP-dependent Clp protease proteolytic subunit (Bacillus subtilis (strain 168)), P80244 | 340,000 compounds, 1.9% hits | purified B. subtilis ClpP, FRET peptide cleavage, 20 min | Potency, µM (top dose mostly 57.5 µM), inactives show top-dose activity change, negative = active; active means well fitted falling curve with a large enough effect; inconclusive means small, poorly fitted or top-dose-only effect; inactive means no such curve, though single readings can be large or run the other way; further: potency means the concentration at half of the fitted maximal effect; the source files actives as falling curves though it sought activators and does not explain the sign; nearly all actives have a fitted effect of over 65% in size
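ClpP 10 microg/mL final, pH 8 Tris/KCl buffer with BSA, glycerol, Tween-20; compound pinned in; FRET-FV substrate; RT 20 min; Ex320/Em430; ΔFRET vs ADEP 5.8 microM, DMSO, no enzyme.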
Active calls of the source: *; ? = inconclusive; . = not tested or not shown; ! = not confirmed by another sample; [ ] = dose if it differs, or a comment. Hits are enriched below; roughly 1.9% of the tested compounds scored in any of these assays.

SMILES | PINK1 expr mod | Epigenetic reg | Menin-MLL TR inh | MLL CXXC-DNA inh | Menin-MLL FL inh | ClpP mod
COc1[nH]c(/N=C/c2ccco2)c(C#N)c1C#N | -1% | . | . | . | . | 12%
O=C(NCc1ccccn1)c1coc(=O)c(Br)c1 | 2% | 17% | 2% | 2% | -1 | 16µM*
Cc1ccccc1-c1coc2cc(O)ccc2c1=O | -2% | -2% | 27% | 1% | 4 | 28µM*
Cc1cnc(-n2ncc(C(=O)NCC3COCCO3)c2C2CC2)nc1-c1cccs1 (configuration not stated) | 1% | . | . | . | . | .
Cc1cccc(C=Nc2ccccc2C(N)=O)c1 | 12%[38.3 µM] | -1% | 0% | -8% | 4 | 22µM*
CN1CCc2c(sc3c2C(=O)NC(c2cccs2)N3)C1 (configuration not stated) | . | 1% | 28µM* | 20% | ? | 25µM*
CC1(C)Cc2ccccc2C(NNC(=O)c2cccnc2)=N1 | 1% | -1% | 3% | -11% | 2 | 18µM*
COc1ccc(NC(=O)CC2C(=O)N(C)C(=S)N2CCc2ccccc2F)cc1 (configuration not stated) | 16µM* | 2% | ? | ? | -1 | .
Cc1cc(C)cc(Nc2nc(-c3ccc(S(=O)(=O)N4CCCC4)cc3)cs2)c1 | 9% | -1% | -26% | 8% | 6 | 4%
Cc1cc(=O)oc2cc(NC(=O)C(C)Oc3cccc(Cl)c3)ccc12 (configuration not stated) | 8% | . | . | . | . | 10µM*
CN(C)C(CNC(=O)CCc1nc2sc3c(c2c(=O)[nH]1)CCCC3)c1ccccc1 (configuration not stated) | -1% | . | . | . | . | 28µM*
Cc1cc2c(c(-c3cnccn3)c1)OC(CNC(=O)c1cc(Cl)ccc1F)C2 (configuration not stated) | 1% | . | . | . | . | .
O=C1[C@@H]2[C@@H](CN3CN(c4ccccc4)N=C(c4ccccc4)[C@@]23c2ccccc2)C(=O)N1c1ccccc1 | 1% | . | . | . | . | 3.5µM*
Clc1ccc2c(SCC3CO3)c3ccccc3nc2c1 (configuration not stated) | 9% | . | . | . | . | 32µM*
COC[C@@H](O)[C@@H](OC)[C@H](OC)[C@H](Cc1c(OC)cc(OC)cc1OC)OC | . | -1% | 3% | . | 2 | .
Cn1c(=O)c2[nH]c(Nc3ccccc3)nc2n(C)c1=O | 0% | -1% | 6% | 5% | 1 | 0%
CN(CCO)C(=O)c1cn(C2CCN(Cc3c(F)cccc3Cl)CC2)nn1 | 1% | . | . | . | . | .
O=C(c1nc2nc(-c3ccccc3)cc(C(F)(F)F)n2n1)N1CCCCC1 | 5%[38.3 µM] | -1% | -7% | -3% | 5 | 28µM*
COCCNC(=S)N/N=C/c1ccc(-c2ccc([N+](=O)[O-])cc2)o1 | 45µM* | ? | . | 11% | ? | 0%
COc1ccc(-c2cc(C(F)(F)F)nc(SCC(=O)NCc3cccs3)n2)cc1OC | ? | -2% | 0% | -5% | 5 | 25µM*
COC(=O)c1cnn2c(C)c(Cc3c(C)cc(C)cc3C)c(C)nc12 | 1% | 0% | . | . | . | -18%
Cn1c(=O)c(Cc2ccccc2)c(O)c2ccccc21 | 0%[38.3 µM] | 5% | -5% | 0% | 1 | 25µM*
CC(C)c1ccc(C2C3=C(CC(c4ccco4)CC3=O)Nc3nc(C(F)(F)F)nn32)cc1 (configuration not stated) | -1% | . | . | . | . | .
COc1ccc(OC)c(CN2CCOc3ccc(C(O)c4cccnc4)cc3C2)c1 (configuration not stated) | 0% | . | . | . | . | .
COc1ccccc1CN1CCOc2ccc(C(C)(O)COc3ccccc3)cc2C1 (configuration not stated) | -1% | . | . | . | . | .
SMILES | PINK1 expr mod | Epigenetic reg | Menin-MLL TR inh | MLL CXXC-DNA inh | Menin-MLL FL inh | ClpP mod
O=c1oc(/C=C/c2ccc([N+](=O)[O-])s2)nc2ccccc12 | 40µM* | . | 16% | 4% | ? | -3%
CCOc1ccccc1CNC(=O)c1cc2oc3ccccc3c2n1CC | -1% | 0% | 8% | -18% | 2 | 32µM*!
COc1ccccc1-n1c(N)c(C(=O)NCC2CCCO2)c2nc3ccccc3nc21 (configuration not stated) | -1% | 1% | 10% | 2% | 3 | 25µM*
Cc1cc(C)n(-c2nc(NC(C)C)nc(NC(C)(C)C)n2)n1 | 2% | . | . | . | . | 2%
CC1CN(Cc2cccn2-c2ncccn2)Cc2cc(Cl)ccc2O1 (configuration not stated) | 1% | . | . | . | . | .
O=C(O)CCCC(=O)Nc1cccc(-c2nc3ccccc3[nH]2)c1 | -2% | 0% | -18% | -7% | -1 | 25µM*
Cn1c(O)c(N=NC(=O)CNC(=O)c2ccccc2)c2ccccc21 | 0% | . | . | 24% | . | .
CCCC(=O)Nc1ccc2oc(=O)ccc2c1 | 0% | -1% | -1% | -1% | -1 | 25µM*
Cc1ccc(-c2cc(-c3nnc(SCC(=O)N(C)CCC#N)n3N)c3ccccc3n2)cc1 | 3% | -1% | 3% | -1% | 0 | 16µM*
CCCc1c(O)c2ccccc2n(-c2ccccc2)c1=O | 1% | -1% | . | 0% | 0 | 5.6µM*
COc1cc2c(NC3CCN(C(C)C)CC3)nc(N3CCCN(C)CC3)nc2cc1OCCOCCN1CCCC1 | 0% | . | . | . | . | 4%
O=C(COc1ccccc1C(=O)Nc1ccccc1)Nc1ccccc1F | 1% | . | . | . | . | 1%
O=C(COc1cccc(Br)c1)N/N=C1\CCSC1 | 0% | 2% | -1% | 4% | 3 | 22µM*
Nc1ncnc2c1ncn2[C@@H]1O[C@H](CNC(=O)[C@@H]2CCCN2S(=O)(=O)c2ccc(F)cc2)[C@@H](O)[C@H]1O | -1% | . | . | . | . | -1%
CCn1c(-c2ccccc2F)nc2cc(C(=O)NCc3ccc(C)o3)cc(NC(C)=O)c21 | 0% | . | . | . | . | .
O=S(=O)(/N=C(/Sc1ccc(Cl)cc1)c1ccccc1)c1ccccc1 | 0% | . | . | . | . | ?
COC(=O)[C@@H]1CCCN1Cc1ccc2c(c1)CN(Cc1cccn1-c1ccc(Cl)cn1)CCO2 | -1% | . | . | . | . | .
CCN(CC)Cc1c(O)ccc2c(=O)c(Oc3ccccc3OC)coc12 | 2% | 3% | -8% | -3% | 7 | 18µM*
CCOc1ccc(NC(=O)CSc2nc(-c3cccs3)cc(C(F)(F)F)c2C#N)cc1 | -1% | 1% | . | . | . | -3%
C=C(C)C(=O)OCCO | . | . | -13% | . | 2 | .
